Laboratory results published in PubChem BioAssay (EPA / NIEHS).
The source made the active and inactive calls. The calls were made as follows: active = hit-call score of the fitted dose curve at least 0.9, where 1 is the maximum; inactive = score below 0.9.

Columns and labels:
[1] = read-out: TIMP metallopeptidase inhibitor 2 (TIMP2), TIMP2 (gene 7077); experiment: BSK_KF3CT_TIMP2: BioMAP Diversity Plus: KF3CT Assay for TIMP metallopeptidase inhibitor 2 (TIMP2) Biomarker Activity (AID 2283071); settings: primary human keratinocytes with fibroblasts; actives raise or lower the signal
Method in brief: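 Human primary keratinocyte/foreskin fibroblast co-culture dosed with chemical and sampled at 24 h. TIMP-2 levels quantified by ELISA; bidirectional fitting against DMSO negative control as baseline.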

[2] = read-out: Transforming growth factor beta 1 (TGFb1), TGFB1 (gene 7040); experiment: BSK_KF3CT_TGFb1: BioMAP Diversity Plus: KF3CT Assay for Transforming growth factor beta 1 (TGFb1) Biomarker Activity (AID 2283072); settings: primary human keratinocytes with fibroblasts; actives raise or lower the signal
Method in brief: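 Human keratinocyte plus foreskin fibroblast primary co-culture, dosed with chemical for 24 h. TGF-b1 quantified by ELISA. Activity fitted bidirectionally against DMSO negative control as baseline.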

[3] = read-out: C-C motif chemokine 2 (Homo sapiens) (UniProt P13500); experiment: BSK_KF3CT_MCP1: BioMAP Diversity Plus: KF3CT Assay for Monocyte Chemoattractant Protein 1 (MCP1/CCL2) Biomarker Activity (AID 2283073); settings: primary human keratinocytes with fibroblasts; actives raise or lower the signal
Method in brief: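 Human keratinocyte–foreskin fibroblast co-culture; MCP-1 measured by ELISA 24 h after dosing. Bidirectional fit vs DMSO; cytotoxicity tracked by SRB total protein in parallel cultures.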

[4] = read-out: Matrix Metallopeptidase 9 (MMP9), MMP9 (gene 4318); experiment: BSK_KF3CT_MMP9: BioMAP Diversity Plus: KF3CT Assay for Matrix Metallopeptidase 9 (MMP9) Biomarker Activity (AID 2283074); settings: primary human keratinocytes with fibroblasts; actives raise or lower the signal;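 as to AC50: MMP9 protein level quantified by ELISA in the co-culture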
Method in brief: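 Keratinocyte plus foreskin fibroblast human primary skin co-culture was dosed with chemical and MMP-9 was quantified by ELISA 24 h later. Bidirectional curve fitting used DMSO as negative control and activity baseline.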

[5] = read-out: urokinase plasminogen activator (uPA), PLAU (gene 5328); experiment: BSK_KF3CT_uPA: BioMAP Diversity Plus: KF3CT Assay for urokinase plasminogen activator (uPA) Biomarker Activity (AID 2283075); settings: primary human keratinocytes with fibroblasts; actives raise or lower the signal
Method in brief: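 Human keratinocyte plus foreskin fibroblast primary co-culture exposed to chemical for 24 h. uPA levels were quantified by ELISA, and activity was fitted bidirectionally against a DMSO negative-control baseline.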

CD40, CD40 (gene 958) [6] = experiment: BSK_LPS_CD40: BioMAP Diversity Plus: LPS Assay for CD40 Biomarker Activity (AID 2283076); settings: primary human HUVEC with PBMC; actives raise or lower the signal
Method in brief: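 HUVEC plus PBMC co-culture stimulated with LPS; CD40 quantified by ELISA 24 h after compound dosing. Fitting was bidirectional relative to DMSO. SRB staining of parallel cultures flagged overt cytotoxicity.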

[7] = read-out: E-selectin (Homo sapiens) (UniProt P16581); experiment: BSK_LPS_Eselectin: BioMAP Diversity Plus: LPS Assay for Eselectin Biomarker Activity (AID 2283077); settings: primary human HUVEC with PBMC; actives raise or lower the signal
Method in brief: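 Human umbilical vein endothelial cells co-cultured with PBMC under LPS stimulation; cell-surface E-selectin measured by ELISA 24 h after dosing. Change in either direction versus DMSO, with SRB total-protein staining in parallel cultures for cytotoxicity.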

[8] = read-out: Interleukin-8 (IL8), CXCL8 (gene 3576); experiment: BSK_LPS_IL8: BioMAP Diversity Plus: LPS Assay for Interleukin-8 (IL8) Biomarker Activity (AID 2283078); settings: primary human HUVEC with PBMC; actives raise or lower the signal
Method in brief: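 Human umbilical vein endothelial cells co-cultured with PBMC, LPS-stimulated, exposed to compound for 24 h. IL-8 quantified by ELISA; fitted in both directions against DMSO, with SRB total-protein staining of parallel cultures for cytotoxicity.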

[9] = read-out: Interleukin-1 alpha (IL1a), IL1A (gene 3552); experiment: BSK_LPS_IL1a: BioMAP Diversity Plus: LPS Assay for Interleukin-1 alpha (IL1a) Biomarker Activity (AID 2283080); settings: primary human HUVEC with PBMC; actives raise or lower the signal
Method in brief: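 Human umbilical vein endothelial cells co-cultured with PBMC and stimulated with LPS; IL-1a measured by ELISA 24 h after dosing. Bidirectional fitting against DMSO; cytotoxicity checked by SRB staining in parallel cultures.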

[10] = read-out: Monocyte Chemoattractant Protein-1 (MCP1), CCL2 (gene 6347); experiment: BSK_LPS_MCP1: BioMAP Diversity Plus: LPS Assay for Monocyte Chemoattractant Protein-1 (MCP1) Biomarker Activity (AID 2283081); settings: primary human HUVEC with PBMC; actives raise or lower the signal;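 as to AC50: secreted MCP-1 protein quantified by ELISA in culture supernatant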
Method in brief: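 Human umbilical vein endothelial cells co-cultured with PBMC, LPS-stimulated; secreted MCP-1 measured by ELISA 24 h after compound addition. Bidirectional curve fitting against DMSO baseline; SRB total-protein staining in parallel cultures for cytotoxicity.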

[11] = BSK_LPS_PGE2: BioMAP Diversity Plus: LPS Assay for Prostaglandin E2 (PGE2) Biomarker Activity (AID 2283082); settings: primary human HUVEC with PBMC; actives raise or lower the signal;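 as to AC50: secreted prostaglandin E2 measured by ELISA in LPS-stimulated co-culture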
Method in brief: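 HUVEC plus PBMC co-culture stimulated with LPS; secreted PGE2 quantified by ELISA 24 h after chemical dosing. Activity fitted bidirectionally against DMSO as negative control and baseline; parallel SRB total-protein staining served as cytotoxicity check.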

[12] = read-out: Macrophage colony-stimulating factor (MCSF), CSF1 (gene 1435); experiment: BSK_LPS_MCSF: BioMAP Diversity Plus: LPS Assay for Macrophage colony-stimulating factor (MCSF) Biomarker Activity (AID 2283083); settings: primary human HUVEC with PBMC; actives raise or lower the signal
Method in brief: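 HUVEC–PBMC co-culture, M-CSF measured by ELISA 24 h after chemical dosing. Fitted in both directions relative to DMSO as negative control; overt cytotoxicity assessed by SRB total-protein staining in parallel cultures.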

[13] = read-out: Tissue Factor, F3 (gene 2152); experiment: BSK_LPS_TissueFactor: BioMAP Diversity Plus: LPS Assay for Tissue Factor Biomarker Activity (AID 2283084); settings: primary human HUVEC with PBMC; actives raise or lower the signal
Method in brief: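 Human umbilical vein endothelial cells co-cultured with PBMC were dosed with compound. Cell-surface CD142 was measured by ELISA 24 h later. Activity was fitted bidirectionally against DMSO, with SRB total-protein staining in parallel cultures for cytotoxicity.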

[14] = read-out: Vascular cell adhesion molecule 1 (VCAM1), VCAM1 (gene 7412); experiment: BSK_LPS_VCAM1: BioMAP Diversity Plus: LPS Assay for Vascular cell adhesion molecule 1 (VCAM1) Biomarker Activity (AID 2283086); settings: primary human HUVEC with PBMC; actives raise or lower the signal
Method in brief: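 Human umbilical vein endothelial cells co-cultured with peripheral blood mononuclear cells under LPS stimulation were exposed to test chemical for 24 h. VCAM-1 levels were then measured by ELISA, with bidirectional curve fitting relative to DMSO as negative control and baseline.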

CD38, CD38 (gene 952) = experiment: BSK_SAg_CD38: BioMAP Diversity Plus: SAg Assay for CD38 Biomarker Activity (AID 2283087); settings: primary human HUVEC with PBMC; actives raise or lower the signal
Method in brief: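 Fluorescence ELISA of cell-surface CD38 served as the read-out, with either increase or decrease fitted against DMSO controls. Cells were a human umbilical vein endothelium plus PBMC co-culture under SEB/TSST-1 stimulation, measured 24 h after dosing.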

CD40, CD40 (gene 958) [15] = experiment: BSK_SAg_CD40: BioMAP Diversity Plus: SAg Assay for CD40 Biomarker Activity (AID 2283088); settings: primary human HUVEC with PBMC; actives raise or lower the signal
Method in brief: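 HUVEC plus PBMC co-culture, superantigen-activated, with CD40 read by ELISA 24 h after dosing. Curves fitted in both directions against DMSO. Overt cytotoxicity checked by parallel SRB total-protein staining.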

CD69, CD69 (gene 969) = experiment: BSK_SAg_CD69: BioMAP Diversity Plus: SAg Assay for CD69 Biomarker Activity (AID 2283089); settings: primary human HUVEC with PBMC; actives raise or lower the signal;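 as to AC50: cell surface CD69 protein quantified by ELISA with fluorescence detection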
Method in brief: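 HUVEC co-cultured with PBMC were dosed with chemical, and CD69 was measured by ELISA with fluorescence read-out 24 h later. Bidirectional curve fitting used DMSO as negative control and activity baseline.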

[16] = read-out: Monocyte Chemoattractant Protein-1 (MCP1), CCL2 (gene 6347); experiment: BSK_SAg_MCP1: BioMAP Diversity Plus: SAg Assay for Monocyte Chemoattractant Protein-1 (MCP1) Biomarker Activity (AID 2283090); settings: primary human HUVEC with PBMC; actives raise or lower the signal
Method in brief: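 MCP-1 levels in the endothelial–PBMC SAg co-culture were quantified by ELISA at 24 h post-dosing; both increases and decreases versus DMSO scored. Cytotoxicity monitored by SRB total protein in parallel cultures.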

[17] = BSK_LPS_SRB: Viability Assessment in the BioMAP Diversity Plus: LPS Assay (AID 2283079); settings: primary human HUVEC with PBMC;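 also: total protein by sulforhodamine B absorbance as a cytotoxicity measure; measured one day after compound addition; fitted in both directions against DMSO so loss or gain of signal counts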
Method in brief: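 Co-culture of human umbilical vein endothelial cells and PBMC, read 24 h after dosing. Total protein by 0.1% SRB staining after 10% TCA fixation, absorbance at 560 nm; bidirectional fit against DMSO.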

[18] = read-out: Tumor necrosis factor (Homo sapiens) (UniProt P01375); experiment: BSK_LPS_TNFa: BioMAP Diversity Plus: LPS Assay for Tumour Necrosis Factor alpha (TNFa) Biomarker Activity (AID 2283085); settings: primary human HUVEC with PBMC; actives raise or lower the signal
Method in brief: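 Human umbilical vein endothelial cells co-cultured with PBMC were exposed to test chemical and TNFa measured by ELISA 24 h after dosing. Bidirectional curve fitting was done relative to DMSO as negative control and baseline.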

Measured: AC50

Chain of Tumor necrosis factor (Homo sapiens) (P01375 whole entry, looked up): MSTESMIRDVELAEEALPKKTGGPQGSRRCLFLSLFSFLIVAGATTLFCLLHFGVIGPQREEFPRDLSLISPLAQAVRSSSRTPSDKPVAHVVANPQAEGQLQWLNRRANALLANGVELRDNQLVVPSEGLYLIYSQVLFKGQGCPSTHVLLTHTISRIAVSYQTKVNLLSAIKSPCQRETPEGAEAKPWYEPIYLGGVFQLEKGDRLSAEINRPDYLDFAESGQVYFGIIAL
Chain of E-selectin (Homo sapiens) (P16581 whole entry, looked up): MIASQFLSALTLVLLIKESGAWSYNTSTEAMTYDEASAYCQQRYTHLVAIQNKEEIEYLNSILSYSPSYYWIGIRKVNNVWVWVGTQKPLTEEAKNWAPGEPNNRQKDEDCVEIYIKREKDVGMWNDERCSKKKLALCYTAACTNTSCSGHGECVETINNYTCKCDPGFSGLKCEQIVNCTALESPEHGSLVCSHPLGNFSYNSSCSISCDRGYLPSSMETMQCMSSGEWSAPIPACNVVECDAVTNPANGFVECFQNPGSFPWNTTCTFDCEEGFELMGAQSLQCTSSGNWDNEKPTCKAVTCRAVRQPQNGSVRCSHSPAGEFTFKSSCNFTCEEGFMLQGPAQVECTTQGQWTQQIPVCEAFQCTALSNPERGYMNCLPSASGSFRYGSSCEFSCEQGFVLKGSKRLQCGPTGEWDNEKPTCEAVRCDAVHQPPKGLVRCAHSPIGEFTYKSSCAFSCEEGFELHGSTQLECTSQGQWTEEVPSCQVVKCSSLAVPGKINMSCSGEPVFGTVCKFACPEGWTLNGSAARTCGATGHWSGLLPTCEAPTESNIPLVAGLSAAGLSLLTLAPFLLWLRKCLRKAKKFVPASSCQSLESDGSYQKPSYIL

ClC1(Cl)C2(Cl)C3(Cl)C4(Cl)C(Cl)(Cl)C5(Cl)C3(Cl)C1(Cl)C5(Cl)C24Cl (centres undefined)
active: [11] 0.148 µM
not listed: [17] | [18]
inactive: all other assays above

NC(=S)Nc1ccccc1
not listed: [17] | [18]
inactive: all other assays above

ClC1=C(Cl)[C@]2(Cl)[C@H]3[C@H]([C@H]4C=C[C@H]3C4)[C@@]1(Cl)C2(Cl)Cl
active: [2] 2.86 µM | [8] 0.16 µM | [17] 5.73 µM | [11] 0.142 µM | CD38, CD38 (gene 952) 4.55 µM | CD40, CD40 (gene 958) [15] 4.46 µM
not listed: CD69, CD69 (gene 969) | [18]
inactive: all other assays above

CCC(=O)C(CC(C)N(C)C)(c1ccccc1)c1ccccc1 (centres undefined)
not listed: [9]
inactive: all other assays above

ClCC(Cl)CCl
not listed: [9] | [18]
inactive: all other assays above

O=Cc1cccc(Oc2ccccc2)c1
inactive: all assays above

COP(=S)(OC)Oc1ccc(Sc2ccc(OP(=S)(OC)OC)cc2)cc1
inactive: [1] | [2] | [3] | [5] | [7] | [13] | [14]
active: [4] 10.4 µM | CD40, CD40 (gene 958) [6] 20 µM | [8] 3.97 µM | [10] 12.5 µM | [11] 9.58 µM | [12] 20 µM | CD38, CD38 (gene 952) 14.5 µM | CD40, CD40 (gene 958) [15] 14.8 µM | CD69, CD69 (gene 969) 13.6 µM | [16] 26.9 µM

CC(C)(C)c1cc(O)ccc1O
active: [2] 20 µM | [3] 36 µM | [4] 29.5 µM | [5] 31.3 µM | CD40, CD40 (gene 958) [6] 5.75 µM | [7] 12.4 µM | [8] 13.1 µM | [17] 28.5 µM | [9] 14.5 µM | [10] 13 µM | [11] 5.94 µM | [12] 12.1 µM | [13] 20 µM | [18] 9.38 µM | [14] 8.15 µM | CD38, CD38 (gene 952) 8.22 µM | CD40, CD40 (gene 958) [15] 8.26 µM | CD69, CD69 (gene 969) 5.54 µM | [16] 8.93 µM

CCSC(C)CC1CC(=O)C(C(CC)=NOC/C=C/Cl)=C(O)C1 (centres undefined)
active: [8] 0.0903 µM
not listed: [9] | [18]
inactive: all other assays above

CC(C)c1ccc(CO)cc1
not listed: [9] | [17]
inactive: all other assays above

CCOP(=S)(OCC)Oc1nc(Cl)c(Cl)cc1Cl
active: CD40, CD40 (gene 958) [6] 20 µM | [12] 20 µM | [14] 29.2 µM | CD38, CD38 (gene 952) 32.3 µM | CD40, CD40 (gene 958) [15] 33.1 µM | CD69, CD69 (gene 969) 20 µM | [16] 30.1 µM
not listed: [9] | [17] | [18]
inactive: all other assays above

CCOP(=S)(OCC)Oc1ccc(S(C)=O)cc1 (centres undefined)
not listed: [18]
inactive: all other assays above
